# Data taken from PubChem BioAssay (Tox21).
# “And” between values parts separate entries of the source, which are not always exact repeats. Identical values can stand only once. Results filed as inconclusive are left out. The source made the active and inactive calls. The call rests on the fitted dose curve; in most records, active means well fitted cell-killing curve with a large enough effect in the repeat runs; inconclusive means weak or mixed curves, or effect the other way; inactive means flat fitted curve, though single readings scatter.
# Experiment: qHTS assay to identify small molecule antagonists of the retinoid acid receptor (RAR) signaling pathway - cell viability counter screen (AID 1159551); further: nearly all actives have a fitted effect of over 35% in size
# Settings: C3RL4 cells viability, ATP luminescence (CellTiter-Glo), 6 h; series mostly up to 92.4 µM; activity change, negative = cytotoxicity: at the top concentration
# Outline: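 Seed C3RL4 cells; next day add compound, then retinol to 1 uM final; incubate 6 h at 37 C; add CellTiter-Glo; read luminescence after 30 min at RT.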
# On the % scale 0 is the no-effect control and ±100 the full control effect; potency means the concentration at half of the fitted maximal effect.
SMILES,Potency,"activity change, negative = cytotoxicity"
C[C@@H]1CC[C@@]2(OC1)O[C@H]1[C@@H](O)[C@H]3[C@@H]4CC[C@H]5C[C@@H](O[C@@H]6O[C@H](CO)[C@H](O[C@@H]7O[C@H](CO)[C@@H](O)[C@H](O[C@@H]8OC[C@@H](O)[C@H](O)[C@H]8O)[C@H]7O[C@@H]7O[C@H](CO)[C@@H](O)[C@H](O[C@@H]8O[C@H](CO)[C@@H](O)[C@H](O)[C@H]8O)[C@H]7O)[C@H](O)[C@H]6O)[C@H](O)C[C@]5(C)[C@H]4CC[C@]3(C)[C@H]1[C@@H]2C,25.8 µM (active),
ClCc1ccccc1CCl,,-0.31% (inactive)
COc1ccc(OC)c(CC(C)N)c1 (configuration not stated),,-0.395% (inactive)
ClC(Cl)=C(c1ccc(Cl)cc1)c1ccc(Cl)cc1,inactive,
C[C@@H](Oc1ccc(Cl)cc1Cl)C(=O)O,,-0.685% (inactive)
O=C(NC(=O)c1c(F)cccc1F)Nc1cc(Cl)c(OC(F)(F)C(F)F)c(Cl)c1,,1.34% (inactive)
CCCCCCCCCCBr,,-2% (inactive)
CC(C)(C)OO,,2.17% (inactive)
BrCC(Br)c1ccccc1 (configuration not stated),,1.39% (inactive)
ClC1=C(Cl)[C@]2(Cl)[C@@H]3[C@@H](Cl)[C@@H](Cl)C[C@@H]3[C@@]1(Cl)C2(Cl)Cl,,1.42% (inactive)
OC(Cc1ccccc1Cl)(Cn1cncn1)C1(Cl)CC1 (configuration not stated),,-3.72% (inactive)
COc1ccc(OC)c(C=O)c1,,-1.59% (inactive)
CCOC(=O)c1ccccc1S(=O)(=O)NC(=O)Nc1nc(Cl)cc(OC)n1,,0.0556% (inactive)
CC(Cl)CN(C)C (configuration not stated),,1.21% (inactive)
CCCCOP(=O)(CCCC)OCCCC,,-3.44% (inactive)
[Cl][Sb]([Cl])[Cl],,-1.68% (inactive)
c1ccc(OCC2CO2)cc1 (configuration not stated),,1.14% (inactive)
CCOP(=S)(OCC)OC(Cl)C(Cl)(Cl)Cl (configuration not stated),,-0.145% (inactive)
c1ccc2c(c1)[nH]c1cnccc12,,4.1% (inactive)

SMILES,Potency,"activity change, negative = cytotoxicity"
N#CCc1ccc(Cl)cc1,,2.35% (inactive)
Oc1ccccc1Br,,3.38% (inactive)
Clc1ccc(CCC(Cn2ccnc2)Sc2c(Cl)cccc2Cl)cc1 (configuration not stated),,0.595% [at 42.5 µM] (inactive)
Cc1ccc(C(=O)Cl)cc1,,-2.29% (inactive)
C[As+](C)(C)CC(=O)[O-],,-0.462% (inactive)
N#C/C=C/c1ccccc1,,0.816% (inactive)
CCOP(=S)(OCC)SCS(=O)(=O)C(C)(C)C,,-3.86% (inactive)
CC(C)(c1ccc(O)c(-c2ccccc2)c1)c1ccc(O)c(-c2ccccc2)c1,54.5 µM (active),
CC(C)(COCC1CO1)COCC1CO1 (configuration not stated),,-1.07% (inactive)
N#CSCSC#N,27.9 µM (active) and 30.3 µM (active),
COP(N)(=S)OC,,0.846% (inactive)
Cc1cccc(OP(=O)(Oc2cccc(C)c2)Oc2cccc(C)c2)c1,,-0.626% (inactive)
C=CCOC(N)=O,,4.65% (inactive)
CC(=O)/C=C/c1ccc2c(c1)OCO2,,5.99% (inactive)
CCCCCCCCCC[N+](C)(C)CCCCCCCCCC,61.1 µM (active),
COc1ccc([N+](=O)[O-])cc1O,,-0.271% [at 42.5 µM] (inactive)
Nc1ccc([N+](=O)[O-])cc1Cl,,-0.243% (inactive)
C[C@H]1CC[C@@H]2[C@@H](C)[C@H]3[C@H](C[C@H]4[C@@H]5CC=C6CC(O[C@@H]7O[C@H](CO)[C@H](O)[C@H](O[C@@H]8O[C@H](CO)[C@@H](O)[C@H](O)[C@H]8O)[C@H]7O[C@H]7O[C@@H](C)[C@H](O)[C@@H](O)[C@H]7O)CC[C@]6(C)[C@H]5CC[C@]34C)N2C1 (some centres not stated),25.1 µM (active),
